Inconclusive results are not listed. The source made the active and inactive calls. Unless noted, calls come from the whole dose curve; as a rule, active = well fitted curve in the direction sought with a large enough effect; inconclusive = small, poorly fitted or top-dose-only effect, or another doubt; inactive = no such curve, though single readings can be large; an effect the other way counts as inactive or inconclusive.
What was measured:
[1] = Cell Viability - BJ (AID 421; calls by dose curve;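 note: potency is the fitted concentration of half-maximal effect; cells exposed to compound for 40 hours at 37 °C before readout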); settings: BJ fibroblast viability, qHTS
How it was run: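 Quantitative HTS: ATP depletion in BJ cells after 40 hr compound exposure in complete culture medium, detected with CellTiter-Glo; AC50 from standard Hill fits.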

[2] = Cell Viability - Jurkat (AID 426;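 active = dose-dependent loss of cell ATP signal giving a full or clear fitted curve, ranked by lower potency value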; note: potency is the fitted concentration of half-maximal effect); settings: qHTS
How it was run: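 qHTS, 1536-well; Jurkat E6-1, 5000 cells/well, complete medium; cpd 40 hr, 37 °C; CellTiter-Glo 20 min RT; luminescence. AC50 by Hill fit.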

[3] = Cell Viability - Hek293 (AID 427;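 active = compounds whose dose-response curve shows a full or clear partial loss of cell viability, called from curve shape rather than a numeric limit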;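 note: potency is the fitted concentration of half-maximal effect; cells exposed to compound for 40 hours at 37 °C before reading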); settings: qHTS
How it was run: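 AC50 values derive from Hill-modelled concentration-response of ATP-based luminescence, normalized between DMSO-only and 100 uM tamoxifen controls. Cells were exposed in complete culture medium for 40 hr at 37 °C before detection.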

[4] = Cell Viability - HepG2 (AID 433; calls by dose curve;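 note: potency is the fitted concentration of half-maximal effect; potency for ATP loss meaning cytotoxicity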); settings: qHTS
How it was run: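 HepG2 hepatocellular carcinoma cells (1500/well) were treated with compounds for 40 h at 37 °C in complete medium; intracellular ATP was read by CellTiter-Glo luminescence. Data were normalized to DMSO and 100 uM tamoxifen, and AC50 came from Hill fits.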

[5] = Cell Viability - MRC5 (AID 434; calls by dose curve;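 note: potency is the fitted concentration of half-maximal effect; potency reflects cytotoxicity seen as loss of intracellular ATP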); settings: MRC5 lung fibroblast viability, qHTS
How it was run: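 MRC5 normal human lung fibroblasts, 1500 cells/well, exposed to compound for 40 hr at 37 C. Cellular ATP was read by CellTiter-Glo luminescence; data normalized to DMSO and 100 uM tamoxifen, with AC50 from Hill fits.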

[6] = Cell Viability - SK-N-SH (AID 435; calls by dose curve;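 note: potency is the fitted concentration of half-maximal effect; compound exposure lasted 40 h at 37 °C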); settings: SK-N-SH neuroblastoma cell viability qHTS
How it was run: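 SK-N-SH human neuroblastoma cells (1500/well) were exposed to compounds in complete medium for 40 h at 37 °C, and intracellular ATP was then measured by CellTiter-Glo luminescence. AC50 was taken from Hill fits, normalized to DMSO and 100 uM tamoxifen.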

[7] = target: Mitogen-activated protein kinase 10 (Mus musculus) (UniProt Q61831); assay: JNK3 AlphaScreen Assay (AID 530; active = well fitted curve in either direction with a large enough effect, not every such curve was filed as active;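 note: kinase came from lysate of stimulated human HepG2 cells; signal reports phosphorylation of biotinylated GST-cJun 1-79 at Ser73 with 10 µM ATP; % is set by controls: 0 for no effect and ±100 for the full control effect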); settings: JNK3 lysate, c-Jun phosphorylation; series mostly up to 57.1 µM
How it was run: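 Pre-activated (IL-1β/TNFα) JNK3 in HepG2 lysates phosphorylates biotin-GST-cJun(1-79), 10 uM ATP; anti-phospho-cJun(Ser73) AlphaScreen read at room temperature, pH 7.6 Tris buffer. Compounds pre-incubated 15 min as titrations.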

[8] = Cell Viability - N2a (AID 540); settings: N2a mouse neuroblastoma cell viability; activity change, negative = cytotoxicity: at 92.2 µM (top of the series);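 note: plate controls were DMSO alone for no effect and tamoxifen control for full effect; nearly all actives have a fitted effect of over 45% in size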
How it was run: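 Luminescent ATP signal (CellTiter-Glo, 20 min at room temperature) served as the viability read-out after N2a cells were treated with compounds for 40 hours at 37 °C. Concentration-response data were fitted to the Hill equation for AC50.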

[9] = Cell Viability - NIH 3T3 (AID 541); settings: NIH 3T3 cell viability, qHTS; activity change, negative = cytotoxicity: at 92.2 µM (top of the series);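 note: plate controls were DMSO alone for no effect and tamoxifen positive control for full effect; nearly all actives have a fitted effect of over 25% in size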
How it was run: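 Luminescent ATP signal (CellTiter-Glo) served as the viability read-out after NIH 3T3 cells were exposed to compounds over a concentration range for 40 hr at 37 °C. Hill-equation modelling of concentration-response data gave AC50.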

[10] = Cell Viability - H-4-II-E (AID 543); settings: H-4-II-E rat hepatoma viability; series mostly up to 92.2 µM; note: % is set by controls: 0 for no effect and ±100 for the full control effect; nearly all actives have a fitted effect of over 35% in size
How it was run: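 Luminescent ATP signal (CellTiter-Glo) served as the viability read-out, with cytotoxicity seen as a concentration-dependent ATP drop. Cells were treated for 40 hours in complete medium. AC50 values derive from Hill-equation modelling.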

[11] = Cell Viability - SH-SY5Y (AID 544); settings: SH-SY5Y neuroblastoma cell viability; viability change, negative = cytotoxic: at 92.2 µM (top of the series); note: nearly all actives have a fitted effect of over 55% in size
How it was run: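 Luminescent ATP read-out (CellTiter-Glo) measures loss of viable SH-SY5Y neuroblastoma cells after 40 hr compound exposure at 37 °C. AC50 values derive from standard Hill modelling of qHTS concentration-response data.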

[12] = Cell Viability - Renal Proximal Tubule (AID 545); settings: renal proximal tubule cells viability, primary cells of rat origin; series mostly up to 91.7 µM; note: nearly all actives have a fitted effect of over 40% in size
How it was run: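 Primary rat renal proximal tubule cells (1000/well) were treated with compounds for 40 hr at 37 °C in complete medium. Intracellular ATP was measured by CellTiter-Glo luminescence, and AC50 values came from Hill-equation fits of concentration-response data.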

[13] = Cell Viability - Mesenchymal (AID 546); settings: mesenchymal cells viability, qHTS; series mostly up to 91.7 µM;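 note: cells exposed to compound for 40 hours before reading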
How it was run: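 Human kidney mesenchymal cells from normal renal glomeruli, 1000 cells/well, rested 5 hr at 37 °C, then treated 40 hr at 37 °C in complete medium. Cellular ATP read by CellTiter-Glo luminescence; AC50 from Hill-equation fits.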

[14] = Cellular Toxicity (caspase-3) HepG2 (AID 654); settings: HepG2 caspase-3 activation, luminescence; series mostly up to 92.2 µM;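 note: cells exposed to compound for 16 hours before reading; 0% = DMSO alone and 100% = caspase signal from 100 µM tamoxifen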
How it was run: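 Cells plated 5 hr at 37 °C, compound added, incubated 16 hr at 37 °C. Caspase-Glo 3/7 reagent followed, 20 min at room temperature, then luminescence read. Activation scored as signal increase; AC50 from Hill fit.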

[15] = Cellular Toxicity (caspase-3) Jurkat (AID 655); settings: Jurkat caspase-3 activation, luminescence; caspase-3 activation: at 92.2 µM (top of the series), DMSO = 0%, tamoxifen = 100%;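 note: cells exposed to compound for 16 h at 37 °C before reading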
How it was run: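 Jurkat cells (5000/well) in complete medium were treated with compounds for 16 hr at 37 °C, then Caspase-Glo 3/7 luminescence was read after 20 min at room temperature. Data normalized to DMSO (basal) and 100 uM tamoxifen (100%); AC50 from Hill fit.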

[16] = Cellular Toxicity (caspase-3) HUV-EC-C (AID 656); settings: HUV-EC-C cells, caspase-3 activation (apoptosis), vehicle = 0, 100 µM tamoxifen = 100%; series mostly up to 92.2 µM
How it was run: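 HUV-EC-C endothelial cells, 1000/well, were pre-incubated 5 hr at 37°C, then exposed to compounds for 16 hr at 37°C. Caspase-Glo 3/7 luminescence was read after 20 min at room temperature. AC50 came from Hill fits, normalized to DMSO and 100 uM tamoxifen.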

[17] = Cellular Toxicity (caspase-3) SHSY5Y (AID 657); settings: SH-SY5Y caspase-3 activation, DMSO zero, 10 µM staurosporine = 100%; series mostly up to 91.7 µM
How it was run: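 SH-SY5Y human neuroblastoma cells (1500/well) were treated with compounds for 16 h at 37 °C, then Caspase-Glo 3/7 luminescence was read after 1 h at room temperature. Data normalized to DMSO and 10 uM staurosporine; AC50 from Hill fits.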

[18] = Cellular Toxicity (caspase-3) BJ (AID 658); settings: BJ fibroblasts, luminescence, normalized: DMSO 0%, staurosporine 100%; series mostly up to 91.7 µM
How it was run: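 BJ human foreskin fibroblasts, 1000 cells/well, treated 16 hours at 37 °C in complete medium; caspase 3/7 activity by Caspase-Glo luminescence after 1 hr at room temperature. Normalized to DMSO and 10 uM staurosporine; AC50 from Hill fits.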

[19] = Cellular Toxicity (caspase-3) MRC-5 (AID 659); settings: MRC-5 cells, luminescence, normalized: DMSO 0%, 10 µM staurosporine 100%; series mostly up to 91.7 µM
How it was run: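 MRC-5 human normal lung fibroblasts, 1500 cells/well, treated 16 h at 37 °C in complete medium. Caspase 3/7 measured by Caspase-Glo luminescence after 1 h at room temperature. Normalized to DMSO and 10 uM staurosporine; AC50 from Hill fit.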

[20] = Cell Viability - HUV-EC-C (AID 542); settings: HUV-EC-C endothelial cell viability, qHTS; series mostly up to 92.2 µM; note: % is set by controls: 0 for no effect and ±100 for the full control effect; nearly all actives have a fitted effect of over 35% in size
How it was run: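 qHTS cytotoxicity: HUV-EC-C, 1000 cells/well, 5 hr settle, compound 40 hr 37 °C, CellTiter-Glo, luminescence. AC50 via Hill equation.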

CC(C)N=C=NC(C)C
inactive: Potency [1] > 92 µM | Potency [2] > 92 µM | Potency [3] > 92 µM | Potency [4] > 92 µM | Potency [5] > 92 µM | Potency [6] > 92 µM | outcome [7] | activity change, negative = cytotoxicity [8] -6.55% | Potency [9] | Potency [10] | Potency [11] | Potency [12] | Potency [13] | Potency [14] | caspase-3 activation [15] 2.33% | outcome [16] | outcome [17] | outcome [18] | outcome [19]

O=C1CCCCC1
inactive: Potency [1] > 92 µM | Potency [2] > 92 µM | Potency [3] > 92 µM | Potency [4] > 92 µM | Potency [5] > 92 µM | Potency [6] > 92 µM | outcome [7] | activity change, negative = cytotoxicity [8] -6.92% | Potency [9] | Potency [10] | Potency [11] | Potency [12] | Potency [13] | Potency [14] | caspase-3 activation [15] 1% | outcome [16] | outcome [17] | outcome [18] | outcome [19]

CC(C)(O)CCC(C)(C)O
inactive: Potency [1] > 92 µM | Potency [2] > 92 µM | Potency [3] > 92 µM | Potency [4] > 92 µM | Potency [5] > 92 µM | Potency [6] > 92 µM | outcome [7] | activity change, negative = cytotoxicity [8] 3.94% | Potency [9] | Potency [10] | Potency [11] | Potency [12] | Potency [13] | Potency [14] | caspase-3 activation [15] 0.189% | outcome [16] | outcome [17] | outcome [18] | outcome [19]

CC(C)CO
inactive: Potency [1] > 92 µM | Potency [2] > 92 µM | Potency [3] > 92 µM | Potency [4] > 92 µM | Potency [5] > 92 µM | Potency [6] > 92 µM | outcome [7] | activity change, negative = cytotoxicity [8] 3.29% | Potency [9] | Potency [20] | Potency [10] | Potency [11] | Potency [13] | Potency [14] | caspase-3 activation [15] -0.38% | outcome [16] | outcome [17] | outcome [18] | outcome [19]

c1ccc2c(c1)Oc1ccccc1S2
inactive: Potency [1] > 92 µM | Potency [2] > 92 µM | Potency [3] > 92 µM | Potency [4] > 92 µM | Potency [5] > 92 µM | Potency [6] > 92 µM | outcome [7] | activity change, negative = cytotoxicity [8] -9.06% | Potency [9] | Potency [10] | Potency [11] | Potency [12] | Potency [13] | caspase-3 activation [15] -0.252% | outcome [16] | outcome [17] | outcome [18] | outcome [19]

O=[N+]([O-])c1ccc2nc[nH]c2c1
inactive: Potency [1] > 92 µM | Potency [2] > 92 µM | Potency [3] > 92 µM | Potency [4] > 92 µM | Potency [5] > 92 µM | Potency [6] > 92 µM | outcome [7] | activity change, negative = cytotoxicity [8] 4.31% | Potency [9] | Potency [20] | Potency [10] | Potency [11] | Potency [13] | Potency [14] | caspase-3 activation [15] 0.964% | outcome [16] | outcome [17] | outcome [19]

Nc1cc(Cl)c(N)c(Cl)c1
inactive: Potency [1] > 92 µM | Potency [2] > 92 µM | Potency [3] > 92 µM | Potency [4] > 92 µM | Potency [5] > 92 µM | Potency [6] > 92 µM | outcome [7] | activity change, negative = cytotoxicity [8] -5.31% | Potency [9] | Potency [20] | Potency [10] | Potency [12] | Potency [13] | Potency [14] | caspase-3 activation [15] 3.71% | outcome [16] | outcome [17] | outcome [18] | outcome [19]

C=C(C)C(=O)OCC(C)O (stereo unspecified)
inactive: Potency [1] > 92 µM | Potency [2] > 92 µM | Potency [3] > 92 µM | Potency [4] > 92 µM | Potency [5] > 92 µM | Potency [6] > 92 µM | outcome [7] | activity change, negative = cytotoxicity [8] 6.96% | Potency [9] | Potency [20] | Potency [10] | Potency [11] | Potency [13] | caspase-3 activation [15] 1.29% | outcome [16] | outcome [18] | outcome [19]

CCOCCOCC
inactive: Potency [1] > 92 µM | Potency [2] > 92 µM | Potency [3] > 92 µM | Potency [4] > 92 µM | Potency [5] > 92 µM | Potency [6] > 92 µM | outcome [7] | activity change, negative = cytotoxicity [8] -1.44% | Potency [9] | Potency [10] | Potency [11] | Potency [12] | Potency [13] | caspase-3 activation [15] 1.67% | outcome [16] | outcome [17] | outcome [18] | outcome [19]

Cc1ccc(C#N)cc1
inactive: Potency [1] > 92 µM | Potency [2] > 92 µM | Potency [3] > 92 µM | Potency [4] > 92 µM | Potency [5] > 92 µM | Potency [6] > 92 µM | outcome [7] | activity change, negative = cytotoxicity [8] 6% | Potency [9] | Potency [10] | Potency [11] | Potency [12] | Potency [13] | Potency [14] | caspase-3 activation [15] 0.554% | outcome [16] | outcome [18] | outcome [19]

Cc1ccc(N(C)C)cc1
inactive: Potency [1] > 92 µM | Potency [2] > 92 µM | Potency [3] > 92 µM | Potency [4] > 92 µM | Potency [5] > 92 µM | Potency [6] > 92 µM | outcome [7] | activity change, negative = cytotoxicity [8] -13.1% | Potency [9] | Potency [20] | Potency [10] | Potency [11] | Potency [13] | Potency [14] | caspase-3 activation [15] 2.02% | outcome [16] | outcome [17] | outcome [18] | outcome [19]

C=Cc1ccccc1C=C
inactive: Potency [1] > 92 µM | Potency [2] > 92 µM | Potency [3] > 92 µM | Potency [4] > 92 µM | Potency [5] > 92 µM | Potency [6] > 92 µM | outcome [7] | activity change, negative = cytotoxicity [8] 7.3% | Potency [9] | Potency [10] | Potency [11] | Potency [12] | Potency [14] | caspase-3 activation [15] -0.124% | outcome [16] | outcome [17] | outcome [18] | outcome [19]

From PubChem BioAssay (NCATS)
